From PubChem BioAssay
Only some compounds are listed: those with a hit (about 5.2% of all), similar ones and a draw of the others.
SMARCA2 act = SMARCA2 (BRM) function activators, primary screen, cell-based, luminescence, high throughput. MG213 cells, MMTV-luciferase reporter, dexamethasone, overnight. AID 652017, 2013. activation, % at 9.1 µM. 1% of 370,000 active; in the data active = activation above about 7.8%;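 note: 0% = vehicle wells and 100% = reference activator wells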
Vif imaging = HIV Vif self-association inhibitors, primary screen, imaging, HEK293T, single point; 0.35% of 340,000 active; HEK293T cells, Vif self-association by quenched fluorescence, 24 h; inhibition, % at 7.49 µM; in the data active = inhibition above about 50%, passing the limit was not always enough
SKN-1 inh = suppressors of acrylamide-induced Pgst-4::GFP reporter in worms, primary screen, SKN-1 inhibitor project, whole organism, uHTS, GFP/RFP fluorescence ratio, strain VP596; C. elegans VP596 Pgst-4::GFP/RFP ratio, 24 h; inhibition, % at 21.8 µM; 0.49% of 360,000 active;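 active = interference check ratio from 0.5 to 1.5 plus GFP to RFP signal ratio inhibition reaching or exceeding a fixed threshold, cut at about 30% in these data, passing the limit was not always enough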
GRIN3A LBD mod = binders of NR3A ligand-binding domain, primary screen, biophysical, differential scanning fluorimetry, uHTS; 2.5% of 340,000 active; NR3A LBD differential scanning fluorimetry, Tm shift; 0% = protein alone, 100% = glycine-bound protein; Tm shift relative to glycine control, % at 25 µM; Glutamate receptor ionotropic, NMDA 3A (GRIN3A) ligand-binding domain; AID 1259313, 2017;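 active = melting temperature shift of at least 10% of the positive control shift, at one fixed dose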
NadD block = inhibitors of S. aureus NadD, primary screen, biochemical, colorimetric, uHTS; purified NadD enzyme, colorimetric absorbance read-out; 0.78% of 360,000 active; inhibition, % at 20 µM; AID 602399, 2012; Nicotinate-nucleotide adenylyltransferase NadD (Staphylococcus aureus N315); in the data active = inhibition above about 26%
esBAF inh = Bmi1 luciferase reporter increase in mESCs, primary screen, esBAF inhibitor project, mouse ES cells, Bmi1 luciferase knock-in, single point | 24 h; 100% = twice the neutral-well signal | reporter increase, % at 12.5 µM | 2% of 350,000 active; in the data active = activation above about 40%;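 note: 0% = median of the plate's neutral control wells and 100% = double that signal; a rise in the Bmi1 reporter signal indicates esBAF inhibition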
Active calls of the source: *; / = not tested or not shown.

SMILES	SMARCA2 act	Vif imaging	SKN-1 inh	GRIN3A LBD mod	NadD block	esBAF inh
O=C(Oc1ccc(-c2csnn2)cc1)c1cccs1	-3	8	5	29*	-2	-5
COc1ccccc1CNC(=O)C[C@@H]1CC[C@@H](NC(C)=O)[C@@H](CO)O1	/	/	/	/	/	-3
CCOc1c(C(N)=O)c(-c2ccccc2)c2c(=O)[nH]c3ccccc3n12	2	32*	2	2	-1	8
C[C@@H]1CN([C@@H](C)CO)C(=O)c2c(c3ccccc3n2C)-c2ccccc2CO[C@@H]1CN(C)S(=O)(=O)c1cn(C)cn1	/	/	/	/	/	-4
NC(=O)C1CCN(c2nc(-c3cccc(Cl)c3)cs2)CC1	7	-7	4	0	-2	49*
CC1(c2ccc(Cl)cc2)NC(=O)N(CN2CCOCC2)C1=O (stereo unspecified)	1	22	37*	-1	-5	-2
O=C(NN=C1CCC(=NNC(=O)c2ccccn2)CC1)c1ccccn1	11*	7	5	1	4	/
O=[N+]([O-])c1ccc(CSc2nc3ccccc3[nH]2)cc1	4	-7	12	1	-3	72*
COc1ccc(CNC(=O)C[C@@H]2CC[C@H](NS(=O)(=O)c3cccc(OC)c3)[C@@H](CO)O2)cc1	/	/	/	/	/	1
CNc1cc(-c2ccc(CC#N)cc2)ncn1	3	-15	-1	/	3	50*
C[C@H]1CN([C@@H](C)CO)C(=O)c2cc(-c3ccncc3)cnc2O[C@@H]1CN(C)Cc1cccnc1	/	/	/	/	/	-7
O=C(Nc1ccc(OCC(=O)N2CCOCC2)cc1)Nc1cccc(Cl)c1	0	1	5	-2	-3	/
C[C@H](CO)N1C[C@H](C)[C@H](CN(C)C(=O)Nc2ccc(C(F)(F)F)cc2)Oc2ccc(NC(=O)c3ccncc3)cc2CC1=O	/	/	/	/	/	-5
COCCNC(=O)C[C@H]1C[C@@H]2c3cc(NC(=O)CC4CC4)ccc3O[C@@H]2[C@H](CO)O1	/	/	/	/	/	-7
COc1cc(NC(=O)c2ccco2)ccc1NC(=O)c1ccccc1Cl	1	-4	2	-1	-6	12
COc1cccc(NC(=O)c2ccccc2-c2nc(-c3ccccc3)no2)c1	1	-2	-12	-1	-8	13
C[C@H]1CN([C@@H](C)CO)C(=O)c2cc(C#CC(C)(C)O)cnc2O[C@@H]1CN(C)C(=O)C1CCCCC1	/	/	/	/	/	3
NC(=O)CSc1nc2ccccc2c(=O)n1-c1ccccc1	-1	-5	4	1	-3	-3
C[C@H]1CN([C@@H](C)CO)C(=O)c2cc(-c3ccncc3)cnc2O[C@H]1CN(C)Cc1ccc(F)cc1	/	/	/	/	/	-3
Cc1cc(N2CCCC2)ccc1/C=C1\NC(=S)N(C)C1=O	0	6	43*	-11	16	85*
C=CCOc1ccc2c(OC)c3ccoc3nc2c1OC	0	-6	-7	-1	3	48*
C[C@@H]1CN([C@@H](C)CO)C(=O)c2cc(NC(=O)CCC(F)(F)F)ccc2O[C@@H](C)CCCCO[C@H]1CN(C)C(=O)CCC(F)(F)F	/	/	/	/	/	-5
COc1ccc(/C=N/NC(=O)Cc2csc(Nc3cccc(C(F)(F)F)c3)n2)cc1C	-4	-6	37*	22*	14	7
c1cncc(Nc2nc(-c3cccnc3)cs2)c1	1	0	6	0	-6	/
CCOC(=O)CNC(=O)c1sc(NC(=O)c2ccccc2F)nc1C	6	-1	-2	-1	0	57*
SMILES	SMARCA2 act	Vif imaging	SKN-1 inh	GRIN3A LBD mod	NadD block	esBAF inh
CCCNC(=O)C[C@H]1C[C@@H]2c3cc(N(C)C)ccc3O[C@@H]2[C@H](CO)O1	/	/	/	/	/	-2
COc1ccc(CNC(=O)N(C)C[C@@H]2OCc3ccccc3-c3c(n(C)c4ccccc34)C(=O)N([C@H](C)CO)C[C@@H]2C)cc1	/	/	/	/	/	46*
O=S(=O)(N[C@H]1CC[C@H](CCn2cc(-c3cccnc3)nn2)O[C@@H]1CO)c1ccc(F)cc1	/	/	/	/	/	2
Cc1ccc(-n2c(SCC(=O)N/N=C/c3c(C)nn(-c4ccccc4)c3C)nc3ccccc3c2=O)cc1	-4	0	6	0	22	/
CC(C)(C)N1C(=O)c2ccc(C(=O)Nc3nccs3)cc2C1=O	4	-2	-2	1	-1	54*
O=C(/C=C/c1cccc(F)c1)Nc1nccs1	5	13	15	3	-4	86*
O=C(C[C@H]1C[C@H]2c3cc(NC(=O)C4CCOCC4)ccc3O[C@H]2[C@H](CO)O1)NCCN1CCCCC1	/	/	/	/	/	4
CC(C)COC(=O)N(C)c1ccc(C(O)(C(F)(F)F)C(F)(F)F)cc1	1	-14	-5	1	0	45*
Cc1cc(C)cc(C(=O)OCC(=O)Nc2ncccn2)c1	-3	56*	1	-2	0	-7
Cc1ccccc1-c1ccc2c(c1)O[C@@H](CN(C)CC1CC1)[C@@H](C)CN([C@H](C)CO)S2(=O)=O	/	/	/	/	/	0
O=C(CC(Nc1ccc(F)cc1)C(=O)O)c1ccccc1 (stereo unspecified)	4	7	31	-34	-1	49*
COc1ccccc1NC(=S)NC(=O)/C=C/c1ccco1	3	3	3	-6	11	/
O=C(CC1Sc2ccccc2NC1=O)NNc1cc(Cl)ccc1Cl (stereo unspecified)	-1	-5	40*	-2	0	0
COc1cccc(/C=C(\C#N)C(=O)NC2CCS(=O)(=O)C2)c1 (stereo unspecified)	1	5	5	13*	-1	/
N#CC1(NC(=O)COC(=O)c2ccccc2SCC(=O)N2CCCC2)CCCCC1	2	-3	9	13*	-11	-1
C[C@H]1CN([C@@H](C)CO)S(=O)(=O)c2ccc(C#Cc3cccc(F)c3)cc2O[C@H]1CN(C)S(=O)(=O)c1ccccc1F	/	/	/	/	/	4
COc1ccc2cc(C(=O)NCCc3ccccc3)[nH]c2c1	-1	-7	-2	-1	-3	43*
S=C(NCCSCc1ccc(Cl)cc1Cl)Nc1ccccc1	-3	-1	1	17*	-4	-2
CCOc1ccc(S(=O)(=O)Nc2nc3ccccc3nc2Nc2ccc(N3CCOCC3)cc2)cc1	0	11	5	15*	28	30
CCCNC(=O)C[C@@H]1CC[C@H]2[C@H](COc3ccc(NC(=O)c4cccc(Cl)c4)cc3C(=O)N2C)O1	/	/	/	/	/	5
CCCN(C)C[C@@H]1Oc2cc(-c3cccc(F)c3)ccc2S(=O)(=O)N([C@@H](C)CO)C[C@@H]1C	/	/	/	/	/	-3
O=C(CSc1nnc(NC(=O)c2c(F)cccc2F)s1)Nc1ccc(F)cc1	0	3	1	1	2	/
